From PubChem BioAssay AID651784 (National Center for Advancing Translational Sciences (NCATS), 2012)
Results filed as inconclusive are left out. The source made the active and inactive calls. The call rests on the fitted dose curve; in most records, active means well fitted inhibition curve with a large enough effect; inconclusive means small, poorly fitted or top-dose-only effect; inactive means no such curve, though single readings can be large or run the other way.

Test: Acumen qHTS Assay for Inhibitors of the mTORC1 Signaling Pathway in MEF (Tsc2-/-, p53-/-) Cells: Hit Validation;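 further: phospho-rpS6 Ser235/236 immunofluorescence normalized to propidium iodide cell count; nearly all actives have a fitted effect of over 65% in size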;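 on activity change, negative = inhibition: cells exposed to compound for 24 hours; plate controls were DMSO for no effect and 7.5 nM rapamycin control for full effect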
Conditions: Acumen imaging; activity change, negative = inhibition: at 37.3 µM (top of the series)
Potency means the concentration at half of the fitted maximal effect.

SMILES | activity change, negative = inhibition | Potency
Cc1cccc(C(=O)Nc2c3c(nn2-c2ccc(Cl)cc2)CS(=O)(=O)C3)c1 | 12.6% | –
Cc1ccccc1NC(=O)c1sc2nc3c(cc2c1N)CCCC3 | -21.3% | –
COc1ccc(CCNC(=O)c2ccc3c(c2)N(Cc2ccccc2)CCS3)cc1OC | – | 5.21 µM (active)
Cc1ccc([C@H]2Nc3ccc(S(=O)(=O)Nc4cccc(Cl)c4C)cc3[C@H]3C=CC[C@H]32)cc1 | 8.84% | –
Cc1cccc(NC(=O)Cn2cc(C(=O)C3CCCCC3)c3ccccc32)c1C | – | 1.04 µM (active)
CCN(CC)S(=O)(=O)c1ccc(NC(=O)CCc2c(C)nc3cc(-c4ccc(Cl)cc4)nn3c2C)cc1 | -101% | –
CCCN1C(=O)C(Cc2nc3ccccc3c(=O)n2CC)c2ccccc21 (stereo not drawn) | -1.87% | –
CCNc1nc2c(c(=O)[nH]c(=O)n2C)n1CC(O)COc1ccc(Cl)cc1Cl (stereo not drawn) | – | 0.147 µM (active)
Cc1ccc(NC(=O)c2c(NC(=O)C(F)(F)F)sc3c2CCCCC3)cc1 | -36.6% | –
COc1ccc(N(Cc2ccccc2)C(=O)c2nc(S(C)(=O)=O)ncc2Cl)cc1 | – | 1.85 µM (active)
Cc1nc2nncn2c(NCc2ccc(Cl)cc2)c1C | – | 4.14 µM (active)
COc1ccc2nc(NC(=O)c3nc(S(=O)(=O)Cc4ccccc4)ncc3Cl)sc2c1 | – | 5.85 µM (active)
CCN1CCC(N(Cc2ccc(F)cc2)C(=O)Nc2ccc(C)c(F)c2)CC1 | 5.5% | –
FC(F)(F)c1cccc(Nc2nc3nonc3nc2Nc2ccc(Cl)cc2)c1 | – | 1.65 µM (active)
CCc1ccc(NC(=O)C2CCCN(S(=O)(=O)c3cccc4cccnc34)C2)cc1 (stereo not drawn) | -7.11% | –
CCOc1ccc(NC(=O)c2sc3nc4c(cc3c2N)CCCCCC4)cc1 | – | 9.27 µM (active)
COc1cc(CNc2ccc3c(c2)ncn3C(C)C)cc(OC)c1OC | -25.9% | –
CN(C)c1ccc(Nc2nc3ccccc3n3nnnc23)cc1 | -10% | –
COc1ccc(NC(=O)CCS(=O)(=O)c2nc(-c3cccs3)cc(C(F)(F)F)n2)cc1OC | -87.3% | –

SMILES | activity change, negative = inhibition | Potency
Cc1ccc2oc(-c3ccc(Cl)cc3)c(O)c(=O)c2c1 | -44.5% | –
O=C(Cn1cc(SCc2ccccc2)c2ccccc21)N1CCCCCC1 | 15.1% | –
CCc1ccc(CN(Cc2ccco2)C(=O)c2cc(-c3ccc(C)c(F)c3)on2)cc1 | -10.4% | –
CC(C)(C)C(=O)Nc1ccc(-c2nc3ccc(NC(=O)C(C)(C)C)cc3[nH]2)cc1 | -3.72% | –
CCCCS(=O)(=O)c1nc(-c2ccc(Br)cc2)cc(-c2ccccc2)c1C#N | – | 6.56 µM (active)
Cc1ccc(OCC(O)Cn2c(=N)n(CCN3CCCCC3)c3ccccc32)cc1 (stereo not drawn) | – | 10.4 µM (active)
CCCS(=O)(=O)c1ncc(Cl)c(C(=O)N2CCN(c3ccc(OC)cc3)CC2)n1 | – | 7.36 µM (active)
COc1ccc(-c2nc(C)c(CCNC(=O)c3ccccc3Br)s2)cc1OC | -7.02% | –
COc1ccc(Cl)cc1C1CC(=O)Nc2cc3c(cc21)OCCO3 (stereo not drawn) | -26.9% | –
CCOc1ccccc1NC(=O)CSc1cc(=O)n(CC)c2ccccc12 | 1.04% | –
Cc1cccc(NS(=O)(=O)c2ccc3[nH]c4c(c3c2)CCCCCC4)c1 | – | 5.21 µM (active)
CN1CCN(C2(CNC(=O)COc3ccc(C(C)(C)C)cc3)CCCCC2)CC1 | – | 14.7 µM (active)
Cc1nn(CCCC(=O)NCc2cccc(Cl)c2)c(=O)c2c1sc1ccccc12 | -2.73% | –
Cc1ccc(NC(=O)c2nc(S(=O)(=O)Cc3ccc(F)cc3)ncc2Cl)cc1C | – | 11.7 µM (active)
COc1ccc(NC(=O)CSc2nc3ccccc3nc2N2CCC(C)CC2)cc1 | 6.7% | –
COc1ccc(OC)c(NC(=O)c2nc(S(=O)(=O)Cc3ccc(F)cc3)ncc2Cl)c1 | – | 2.07 µM (active)
CN1CCC(Nc2ncc3ncnc(Nc4ccc(F)c(Cl)c4)c3n2)CC1 | -95% | –
CC1CCCN(CCCNC(=O)c2cc3c(Cl)nc4ccccc4c3s2)C1 (stereo not drawn) | -16.9% | –
COc1ccc(-c2n[nH]c3c2C(c2ccc(O)cc2)N(c2ccc(Br)cc2)C3=O)cc1 (stereo not drawn) | 2.17% | –
